Results as given in PubChem BioAssay.
For part of these data: Measured potencies and affinities stand elsewhere. The list shows a part of the results. Calls of active or inactive are those of the source.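 Rule for the calls, unless noted: active = calcium signal ratio cut to more than 3 SD under the fully stimulated control mean yet still positive, in both repeats and the primary screen; inactive = the rest.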

Experiments:
[1] = biological target: Short transient receptor potential channel 4 (Mus musculus) (UniProt Q9QUQ5); assay: DAMGO-gated TRPC4 membrane potential modulation – cell-based, second specificity screen, HEK293 TRPC4/mu-opioid, selectivity assay for TRPC6 inhibitor project, confirmation (AID 2776;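 active = compounds whose fluorescence signal differed from control wells by over 3 SD, either direction, in both duplicate plates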); conditions: HEK293 TRPC4/MOR, membrane potential dye fluorescence, at 10 µM, channel activated by saturating DAMGO dose; active compounds read high
Short transient receptor potential channel 4 (Mus musculus), sequence (Q9QUQ5 whole entry, looked up): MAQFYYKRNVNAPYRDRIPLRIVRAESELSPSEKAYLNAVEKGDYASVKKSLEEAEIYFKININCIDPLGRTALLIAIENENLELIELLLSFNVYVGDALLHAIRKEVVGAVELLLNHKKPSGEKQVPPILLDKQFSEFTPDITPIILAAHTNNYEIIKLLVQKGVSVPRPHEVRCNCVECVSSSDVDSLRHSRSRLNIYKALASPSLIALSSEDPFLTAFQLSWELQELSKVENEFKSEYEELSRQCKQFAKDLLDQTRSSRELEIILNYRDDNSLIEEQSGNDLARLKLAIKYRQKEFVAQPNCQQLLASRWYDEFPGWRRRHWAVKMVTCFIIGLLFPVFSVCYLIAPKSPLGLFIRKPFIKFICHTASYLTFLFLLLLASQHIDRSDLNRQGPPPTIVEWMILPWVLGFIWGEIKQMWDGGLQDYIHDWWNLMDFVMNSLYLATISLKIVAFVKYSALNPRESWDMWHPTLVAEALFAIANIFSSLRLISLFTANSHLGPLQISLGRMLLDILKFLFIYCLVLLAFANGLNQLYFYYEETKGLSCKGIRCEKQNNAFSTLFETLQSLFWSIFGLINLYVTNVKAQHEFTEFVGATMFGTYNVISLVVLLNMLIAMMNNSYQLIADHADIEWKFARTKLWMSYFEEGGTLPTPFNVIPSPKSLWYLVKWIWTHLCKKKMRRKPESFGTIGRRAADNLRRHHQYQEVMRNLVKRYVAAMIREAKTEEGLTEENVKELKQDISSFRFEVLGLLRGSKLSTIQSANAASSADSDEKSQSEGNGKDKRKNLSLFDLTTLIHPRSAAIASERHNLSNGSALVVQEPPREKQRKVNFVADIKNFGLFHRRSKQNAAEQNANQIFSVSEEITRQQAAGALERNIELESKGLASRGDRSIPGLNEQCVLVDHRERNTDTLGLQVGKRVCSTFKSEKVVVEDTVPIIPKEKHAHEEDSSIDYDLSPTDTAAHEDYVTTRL

[2] = system: transient receptor potential cation channel C4 (TRPC4), mouse; assay: membrane potential change in TRPC4 cells – cell-based, HEK293 TRPC4/mu-opioid, membrane potential dye, selectivity assay for TRPC6 inhibitor project, confirmation (AID 2777;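 active = rise or fall in signal beyond 3 SD of buffer-only wells in both replicate plates, either sign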;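 note: integrated kinetic ratio of fluorescence range over baseline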); conditions: membrane potential fluorescence, at 10 µM
[3] = parental HEK293 depolarization signal interference – cell-based, second counter screen, counter-screen for TRPC6 inhibitor project, confirmation (AID 2779;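 active = membrane potential signal moving either way by over 3 SD of the maximum-effect control, in both duplicate plates, meaning non-specific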); conditions: parental HEK293 membrane potential dye fluorescence; at 10 µM; maximal acetylcholine challenge after compound addition
[4] = nonspecific voltage dye signal in HEK293 – cell-based, parental HEK293, counter-screen for TRPC6 inhibitor project, confirmation (AID 2780;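 active = membrane potential signal shifting up or down by more than 3 SD of buffer-only wells, on both duplicate plates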;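 for membrane potential signal change: plate controls were buffer EC0 wells for no effect and acetylcholine ECmax wells for full effect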); conditions: parental HEK293 membrane potential dye fluorescence; at 10 µM
[5] = biological target: Short transient receptor potential channel 6 (Mus musculus) (UniProt Q61143); assay: blockers of TRPC6 cation channel activity – HEK293 cells, membrane potential dye, duplicate, confirmation (AID 488960;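 active = fluorescence ratio falls more than 5 SD below the full-stimulation control mean, in both duplicate runs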;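 for inhibition: integrated fluorescence ratio of peak minus minimum over baseline after agonist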); conditions: ACh-evoked depolarization, at 10 µM; active compounds read high
Short transient receptor potential channel 6 (Mus musculus), sequence (Q61143 whole entry, looked up): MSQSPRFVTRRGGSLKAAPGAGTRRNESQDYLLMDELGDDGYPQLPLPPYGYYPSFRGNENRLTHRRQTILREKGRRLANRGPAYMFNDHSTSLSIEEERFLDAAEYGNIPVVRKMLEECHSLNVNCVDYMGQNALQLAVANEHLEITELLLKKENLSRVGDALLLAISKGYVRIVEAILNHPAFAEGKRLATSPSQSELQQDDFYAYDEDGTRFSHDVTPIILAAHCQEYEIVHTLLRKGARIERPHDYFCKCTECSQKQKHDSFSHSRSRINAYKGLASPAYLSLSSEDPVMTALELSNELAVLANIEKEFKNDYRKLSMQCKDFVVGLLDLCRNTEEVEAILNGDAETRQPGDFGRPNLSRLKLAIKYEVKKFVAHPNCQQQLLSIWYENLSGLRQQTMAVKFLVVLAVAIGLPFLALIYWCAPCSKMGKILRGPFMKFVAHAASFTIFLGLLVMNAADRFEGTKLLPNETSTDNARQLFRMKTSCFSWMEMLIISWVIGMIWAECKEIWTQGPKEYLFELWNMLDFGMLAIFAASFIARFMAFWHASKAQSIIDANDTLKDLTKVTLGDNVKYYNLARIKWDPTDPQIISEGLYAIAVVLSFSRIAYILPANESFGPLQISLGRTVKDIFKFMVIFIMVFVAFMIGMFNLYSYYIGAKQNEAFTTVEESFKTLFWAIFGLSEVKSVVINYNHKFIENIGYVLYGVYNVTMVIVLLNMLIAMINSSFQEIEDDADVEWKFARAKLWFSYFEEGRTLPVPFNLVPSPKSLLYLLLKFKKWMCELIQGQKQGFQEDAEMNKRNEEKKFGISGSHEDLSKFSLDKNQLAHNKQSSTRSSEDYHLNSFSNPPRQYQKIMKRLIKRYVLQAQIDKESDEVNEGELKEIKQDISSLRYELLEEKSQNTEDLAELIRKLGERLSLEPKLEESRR

[6] = biological target: Short transient receptor potential channel 6 (Mus musculus) (UniProt Q61143); assay: mouse TRPC6 channel activators, confirmation, HEK293 cells, membrane potential dye, duplicate (AID 488961;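 active = ratio signal rise beyond 5 SD above unstimulated control wells' mean, seen in both duplicate runs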); conditions: HEK293-TRPC6 membrane potential dye fluorescence, FDSS, at 10 µM; active compounds read high
[7] = system: TRPC4 beta (transient receptor potential cation channel C4), mouse; assay: TRPC4 cation channel opening, retest – cell-based, Fluo4 calcium, HEK293 TRPC4beta/mu-opioid, duplicates, 10 µM, confirmation (AID 2426;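 active = fluorescence ratio normalized to control raised more than 50% in primary screen plus both repeat runs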;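 for activation: percent rise of integrated ratio over buffer wells lacking compound which define 0%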); conditions: Fluo4 calcium fluorescence, at 10 µM; active compounds read high
[8] = system: transient receptor potential cation channel C4 beta (TRPC4), mouse; assay: TRPC4 cation channel opening, second retest – cell-based, second round, Fluo4, HEK293 TRPC4beta/mu-opioid, 1 µM, confirmation (AID 2461;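 active = primary screen active and over 50% activation in each of two duplicate runs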;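 for activation: 0% = wells without test compound as baseline of integrated fluorescence ratio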); conditions: Fluo4 calcium fluorescence, at 1 µM; active compounds read high
[9] = system: TRPC4 (transient receptor potential cation channel C4 beta), mouse; assay: potentiation of DAMGO EC20 TRPC4 response – cell-based, second round, Fluo-4, HEK293 TRPC4beta/mu-opioid, 1 µM, confirmation (AID 2554;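 active = primary screen hit whose fluorescence ratio, in both repeats, exceeds the weak agonist control mean by 3 SD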); conditions: DAMGO EC20, Fluo-4 calcium flux, at 1 µM; active compounds read high
[10] = system: TRPC4 beta (transient receptor potential cation channel C4), mouse; assay: potentiation of DAMGO EC20 TRPC4 response – cell-based, Fluo-4, HEK293 TRPC4beta/mu-opioid, confirmation (AID 2555;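 active = primary screen hit whose calcium fluorescence ratio, in both repeats, exceeds the weak agonist control mean by 3 SD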); conditions: DAMGO EC20, Fluo-4 calcium flux, at 10 µM; active compounds read high
[11] = biological target: Short transient receptor potential channel 4 (Mus musculus) (UniProt Q9QUQ5); assay: blockers of DAMGO-evoked TRPC4 calcium flux – cell-based, Fluo4, HEK293 TRPC4beta/mu-opioid, confirmation (AID 2636;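 active = calcium signal cut by more than 3 SD below the full-agonist control yet still positive, in both repeats and the earlier primary screen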); conditions: at 10 µM; active compounds read high
[12] = biological target: Short transient receptor potential channel 4 (Mus musculus) (UniProt Q9QUQ5); assay: blockers of DAMGO-evoked TRPC4 calcium flux – cell-based, second round, Fluo4, HEK293 TRPC4beta/mu-opioid, 1 µM, confirmation (AID 2637); conditions: at 1 µM; active compounds read high
[13] = biological target: Short transient receptor potential channel 4 (Mus musculus) (UniProt Q9QUQ5); assay: potentiation of DAMGO-evoked TRPC4 calcium signal – cell-based, HEK293 TRPC4/mu-opioid, Fluo-4 calcium, EC20 DAMGO, dose response (AID 434941;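 active = earlier screen potentiator hit that boosts the TRPC4 ion channel at some dose, with a dose response; inactive = no potentiation, no dose response, or not a prior hit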;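 note: calcium entry triggered by an EC20 dose of DAMGO at the co-expressed mu-opioid receptor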)
[14] = biological target: Short transient receptor potential channel 6 (Mus musculus) (UniProt Q61143); assay: TRPC6 blockade by TRPC4 inhibitor hits – cell-based, HEK293, membrane potential dye, duplicate, selectivity assay for TRPC4 inhibitor project, confirmation (AID 434948;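 active = active in primary screen and both duplicates, each dropping signal beyond three positive-control SD with fluorescence still positive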); conditions: HEK293 TRPC6, membrane potential dye fluorescence, at 10 µM, stimulated with maximal-effect acetylcholine; active compounds read high
[15] = biological target: Short transient receptor potential channel 6 (Mus musculus) (UniProt Q61143); assay: TRPC6 opening by TRPC4 activator hits – cell-based, HEK293, membrane potential dye, duplicate, selectivity assay for TRPC4 activator project, confirmation (AID 434950;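 active = membrane potential signal rise above negative control mean plus 3 SD in both duplicates, also active in the earlier TRPC4 screen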;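 for activation: 0% = buffer only wells and 100% = acetylcholine maximal-effect wells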); conditions: HEK293 TRPC6, membrane potential fluorescence, at 10 µM; activation: active compounds read high; outcome: activation
[16] = biological target: Short transient receptor potential channel 6 (Mus musculus) (UniProt Q61143); assay: positive modulators of mouse TRPC6 channel – HEK293 cells, membrane potential dye, duplicate, selectivity assay for TRPC4 potentiator project, confirmation (AID 434952;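 active = compound raising the membrane signal above positive-control mean plus 3 SD in both repeats, and a primary screen hit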); conditions: HEK293 TRPC6, membrane potential dye fluorescence, at 10 µM, maximal acetylcholine added after compound; active compounds read high
[17] = biological target: Short transient receptor potential channel 4 (Mus musculus) (UniProt Q9QUQ5); assay: calcium flux activators in TRPC4/5HT1a cells, counter-screen for TRPC4 activator project, cell-based, second counter screen, HEK293 TRPC4/5HT1a, Fluo-4 (AID 434977;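 active = calcium signal rise above buffer-control mean plus 5 SD in both duplicates, and also a hit in the primary screen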;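 note: plate controls were assay buffer for no effect and maximal serotonin response for full effect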); conditions: Fluo-4 calcium flux, at 10 µM; active compounds read high
[18] = serotonin-gated TRPC4 signal block – cell-based, second counter screen, HEK293 TRPC4/5HT1a, Fluo-4, counter-screen for TRPC4 inhibitor project, confirmation (AID 434978;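 active = primary screen active whose calcium signal fell more than 3 SD beyond the full-serotonin control mean in both duplicate plates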;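 for outcome: serotonin given first at submaximal then at maximal dose after compound preincubation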); conditions: Fluo-4 calcium flux, at 10 µM, serotonin added to trigger calcium flux; active compounds read high
[19] = system: TRPC4 (mouse), co-expressed with 5HT1a in HEK293; assay: enhancement of serotonin-evoked TRPC4 response – cell-based, second counter screen, HEK293 TRPC4/5HT1a, Fluo-4, counter-screen for TRPC4 potentiator project, confirmation (AID 434979;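 active = signal rise over 3 SD above mean of control wells given weak agonist, in both repeats and first screen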); conditions: Fluo-4 calcium flux, at 10 µM, serotonin added at its EC20 dose; active compounds read high
[20] = nonspecific calcium rise without TRPC4 – cell-based, HEK293 mu-opioid receptor line, counter-screen for TRPC4 activator project, confirmation (AID 449723;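 active = hit in primary screen, with calcium signal over 5 SD above buffer well mean in both duplicates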;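 note: counter screen cells carry the mu-opioid receptor alone and lack TRPC4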); conditions: HEK293 mu-opioid cells, Fluo-4 calcium fluorescence, at 10 µM; active compounds read high
[21] = nonspecific potentiation of DAMGO calcium response – cell-based, HEK293 mu-opioid receptor line, counter-screen for TRPC4 allosteric potentiator project, confirmation (AID 449724;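 active = calcium signal rise more than 3 SD above the low-dose agonist control mean, in both duplicate plates and the primary screen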); conditions: HEK293 mu-opioid receptor cells, Fluo-4 calcium flux, at 10 µM, compound added before EC20 DAMGO stimulus; active compounds read high
[22] = nonspecific flux increase, KCNQ1-free cells – parental CHO cells, counter-screen for KCNQ1 potentiator project (AID 493006;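 active = duplicate-averaged activation above buffer control mean plus 5 SD of those controls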;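 note: fluorescence ratio of max minus min over baseline after K+ and Tl+ depolarization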); conditions: parental CHO-K1 cells, FluxOR thallium flux, at 10 µM; active compounds read high
[23] = biological target: Potassium voltage-gated channel subfamily KQT member 1 (Homo sapiens) (UniProt P51787); assay: enhancement of KCNQ1 channel thallium flux – FluxOR thallium flux, CHO cells, duplicates, confirmation (AID 493007;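 active = potentiation averaged over duplicate wells exceeding buffer-only control mean by more than 3 SD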;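 note: 0% = buffer-only wells and 100% = R-L3 activator control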); conditions: KCNQ1 cell line, FluxOR thallium flux fluorescence, at 10 µM; active compounds read high, % of reference activator effect, buffer zero
Potassium voltage-gated channel subfamily KQT member 1 (Homo sapiens), sequence (P51787 whole entry, looked up): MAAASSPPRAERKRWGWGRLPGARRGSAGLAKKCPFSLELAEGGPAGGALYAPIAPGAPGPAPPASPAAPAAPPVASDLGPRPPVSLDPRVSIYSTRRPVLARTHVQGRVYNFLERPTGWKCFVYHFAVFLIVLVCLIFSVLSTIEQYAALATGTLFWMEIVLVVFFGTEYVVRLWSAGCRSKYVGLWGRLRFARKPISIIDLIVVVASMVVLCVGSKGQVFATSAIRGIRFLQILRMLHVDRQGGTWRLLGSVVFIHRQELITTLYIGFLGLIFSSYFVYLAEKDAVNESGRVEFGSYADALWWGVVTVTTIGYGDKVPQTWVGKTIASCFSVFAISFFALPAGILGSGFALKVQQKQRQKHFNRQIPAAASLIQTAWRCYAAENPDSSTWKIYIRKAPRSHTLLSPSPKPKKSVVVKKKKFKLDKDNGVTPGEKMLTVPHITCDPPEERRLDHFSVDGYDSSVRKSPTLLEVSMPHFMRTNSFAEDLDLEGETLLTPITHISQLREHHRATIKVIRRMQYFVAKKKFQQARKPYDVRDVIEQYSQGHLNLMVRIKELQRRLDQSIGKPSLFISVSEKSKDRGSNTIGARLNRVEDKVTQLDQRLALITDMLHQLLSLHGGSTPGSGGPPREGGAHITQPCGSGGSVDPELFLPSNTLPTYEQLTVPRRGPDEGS

[24] = biological target: Potassium voltage-gated channel subfamily KQT member 2 (Rattus norvegicus) (UniProt O88943); assay: KCNQ2 thallium flux enhancement – KCNQ2-CHO-K1 cells, selectivity assay for KCNQ1 potentiator project (AID 493009;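 active = mean duplicate potentiation above the buffer control mean plus 5 SD of buffer wells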;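 note: assay conditions were tuned for KCNQ1 rather than KCNQ2 modulators; signal is max minus min fluorescence divided by baseline after thallium stimulus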); conditions: FluxOR thallium flux fluorescence, at 10 µM; active compounds read high, scaled: buffer 0, activator control 100
Potassium voltage-gated channel subfamily KQT member 2 (Rattus norvegicus), sequence (O88943 whole entry, looked up): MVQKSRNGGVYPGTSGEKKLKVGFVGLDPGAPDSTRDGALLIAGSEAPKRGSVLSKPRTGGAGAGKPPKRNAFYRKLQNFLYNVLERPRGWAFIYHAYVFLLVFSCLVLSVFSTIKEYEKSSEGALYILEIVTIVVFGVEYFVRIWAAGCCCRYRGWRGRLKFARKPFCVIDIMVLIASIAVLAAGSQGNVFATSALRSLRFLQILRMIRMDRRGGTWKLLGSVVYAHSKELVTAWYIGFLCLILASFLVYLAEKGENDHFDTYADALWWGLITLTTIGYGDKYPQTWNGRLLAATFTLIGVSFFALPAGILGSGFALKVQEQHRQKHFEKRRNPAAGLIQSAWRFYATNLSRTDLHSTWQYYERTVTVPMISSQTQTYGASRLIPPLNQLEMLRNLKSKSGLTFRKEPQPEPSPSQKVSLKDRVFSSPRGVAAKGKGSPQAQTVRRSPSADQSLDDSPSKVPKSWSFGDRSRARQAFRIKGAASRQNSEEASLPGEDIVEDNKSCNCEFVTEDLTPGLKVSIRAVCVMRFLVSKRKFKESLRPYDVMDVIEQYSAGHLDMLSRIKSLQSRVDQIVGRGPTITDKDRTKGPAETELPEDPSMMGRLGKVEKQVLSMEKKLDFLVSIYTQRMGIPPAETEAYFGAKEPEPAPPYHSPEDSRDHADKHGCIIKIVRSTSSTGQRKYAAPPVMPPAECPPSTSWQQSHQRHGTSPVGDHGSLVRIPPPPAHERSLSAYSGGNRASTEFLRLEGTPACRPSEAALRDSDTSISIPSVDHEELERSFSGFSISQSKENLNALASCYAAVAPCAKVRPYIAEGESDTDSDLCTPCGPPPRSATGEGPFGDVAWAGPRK

[25] = biological target: Potassium voltage-gated channel subfamily KQT member 1 (Homo sapiens) (UniProt P51787); assay: KCNQ1 activators by electrophysiology – IonWorks patch clamp, KCNQ1-CHO cells, orthogonal assay for KCNQ1 potentiator project, confirmation (AID 493184;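 active = current rise at least 3 SD above the untreated control mean in each of two repeat wells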); conditions: automated patch clamp current, at 10 µM; active compounds read high
[26] = biological target: Short transient receptor potential channel 4 (Mus musculus) (UniProt Q9QUQ5); assay: block of DAMGO-driven TRPC4 calcium entry – cell-based, HEK293 TRPC4/mu-opioid, Fluo-4 calcium, dose response (AID 434942;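 active = primary screen inhibitor hit that blocks the TRPC4 channel at some tested dose, yielding a dose curve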)

O=C(NNS(=O)(=O)c1ccc(Cl)cc1)C1CCN(Cc2ccccc2)CC1
inactive: outcome [1] | outcome [2] | outcome [6]
active: signal change vs control [3] -4% | membrane potential signal change [4] 0.15% | inhibition [5] 77.8%

CCN(CC)c1ccc2cc(C(N)=O)/c(=N\NC(=O)c3ccncc3)oc2c1
active: inhibition [1] 70.5% | activity change, negative = inhibition [2] 31.7% | signal change vs control [3] -52% | membrane potential signal change [4] 1.95%
inactive: outcome [5] | outcome [6]

CC(C)(C)c1ccc(C(=O)NC(=S)NNC(=O)COc2ccccc2)cc1
active: inhibition [11] 78% | activation [17] 16.6% | inhibition [18] 27.8% | activation [22] 186% | potentiation [23] 59.5% | potentiation [24] 208%
inactive: outcome [7] | outcome [8] | outcome [9] | outcome [10] | outcome [12] | outcome [13] | outcome [14] | outcome [15] | outcome [16] | outcome [19] | outcome [20] | outcome [21] | outcome [25]

Cn1c(O)c(/C=N/NC(=O)c2cc3ccccc3cc2O)c2ccccc21
inactive: outcome [8] | outcome [9] | outcome [11] | outcome [12] | outcome [26] | outcome [14] | outcome [18]
active: activation [7] 81% | potentiation [10] 27% | activation [15] 524% | potentiation, percent of control [16] 238% | activation [17] 59.2% | potentiation [19] 17.8% | activation [20] 82.4% | activation [21] 879%

CCOC(=O)N1CCC(NC(=O)CN2C(=O)COc3ccc(C(C)(C)C)cc32)CC1
inactive: outcome [1] | outcome [2] | outcome [3] | outcome [4] | outcome [5]

CN(C)CCOC(=O)C(c1ccccc1)C1(O)CCCC1 (stereo not drawn)
inactive: outcome [1] | outcome [2] | outcome [6]
active: signal change vs control [3] -39.5% | membrane potential signal change [4] 0.13% | inhibition [5] 90.5%

CN(C)CCCOc1cccc(Cl)c1
inactive: outcome [11] | outcome [12] | outcome [26] | outcome [14] | outcome [16] | outcome [18] | outcome [20] | outcome [21]
active: activation [7] 71% | activation [8] 55% | potentiation [9] 32% | potentiation [10] 37% | activation [15] 51% | activation [17] 17.9% | potentiation [19] 28.7%

Cc1cc(OCCNCCO)cc(C)c1Cl
active: activation [7] 122% | activation [8] 65% | potentiation [9] 20% | potentiation [10] 19% | activation [15] 37% | activation [17] 35.3% | potentiation [19] 24.3%
inactive: outcome [11] | outcome [12] | outcome [26] | outcome [14] | outcome [16] | outcome [18] | outcome [20] | outcome [21]

COc1ccc(N/C(C)=C2/C(=O)C(=O)N(CCO)C2c2ccc(Br)cc2)cc1 (stereo not drawn)
inactive: outcome [8] | outcome [10] | outcome [11] | outcome [12] | outcome [26] | outcome [14] | outcome [16] | outcome [18] | outcome [20] | outcome [21]
active: activation [7] 289% | potentiation [9] 141% | activation [15] 31.5% | activation [17] 57.5% | potentiation [19] 60.7%

COc1ccc(CC(=O)Nc2sc(Cc3ccccc3)c(C)c2C(N)=O)cc1
inactive: outcome [1] | outcome [2] | outcome [3] | outcome [4] | outcome [5] | outcome [6]
